Pf growth 96h: Primary qHTS for delayed death inhibitors of the malarial parasite plastid, 96 hour incubation; P. falciparum luciferase reporter growth, 96 h; Potency, µM (highest dose often 28.7 µM), for the others: top-dose activity change, negative = inhibition, actives largely listed as inhibitors; hit rate 6.9% among 320,000; AID 504834, 2011; note: potency is the fitted concentration of half-maximal effect; % is set by controls: 0 for no effect and ±100 for the full control effect
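96 h incubation, 37 C, 5% CO2, of luciferase-reporter P. falciparum-infected RBCs (2% hematocrit, 0.05% parasitemia final) with test compounds; endpoint luminescence.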
Sm TGR inh: qHTS Assay for the Inhibitors of Schistosoma Mansoni Peroxiredoxins | purified TGR, DTNB reduction, TNB absorbance 405 nm | Schistosoma mansoni thioredoxin glutathione reductase (TGR), Q962Y6 | Potency, µM (doses to about 114 µM), for inactives: top-dose activity change, negative = inhibition, most hits filed as inhibitors | AID 485364, 2010 | hit rate 3% among 360,000; note: potency is the fitted concentration of half-maximal effect; % is set by controls: 0 for no effect and ±100 for the full control effect; nearly all actives have a fitted effect of over 60% in size
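Kinetic colorimetric format: TGR-catalysed, NADPH-driven DTNB reduction monitored via TNB absorbance. Enzyme dispensed at 20 nM; compound exposure 15 min at room temperature before reaction start.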
HCV inhibitor: qHTS Assay for Inhibitors of Hepatitis C Virus (HCV). Huh7.5.1 HCVcc-Cre infection, luciferase reporter, 44 h. hit rate 3.4% among 340,000. AID 651820, 2012. Potency, µM (highest dose often 41.8 µM), for inactives: at the highest dose activity change, negative = inhibition, usual class: inhibitors; note: potency is the fitted concentration of half-maximal effect; % is set by controls: 0 for no effect and ±100 for the full control effect
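1,000 cells/well; 4 h culture; + compound; + HCVcc-Cre (~0.5 moi); 44 h; luciferase substrate, RT 15 min; read 15 sec.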
Pf growth 48h: Primary qHTS for delayed death inhibitors of the malarial parasite plastid, 48 hour incubation; AID 504832, 2011; hit rate 5.9% among 310,000; P. falciparum luciferase growth in erythrocytes, 48 h; Potency, µM (titrated, usually from 28.7 µM), inactives show top-dose activity change, negative = inhibition, usual class: inhibitors; note: potency is the fitted concentration of half-maximal effect; % is set by controls: 0 for no effect and ±100 for the full control effect
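Luminescence readout; reporter = integrated firefly luciferase in P. falciparum. RBC culture at 2% hematocrit, 0.1% parasitemia final, 37 C/5% CO2; decreased signal taken as growth inhibition.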
SARS PLpro yeast: qHTS of Yeast-based Assay for SARS-CoV PLP; S. cerevisiae expressing SARS-CoV PLpro, growth rescue; Potency, µM (series often up to 32.9 µM), for inactives: at the highest dose activity, positive = growth rescue, hits mostly activators; hit rate 0.19% among 330,000; AID 485353, 2010; calls by dose curve; note: potency is the fitted concentration of half-maximal effect; 0% is about no effect; nearly all actives have a fitted effect of over 55% in size
HCMV inh: qHTS Assay for inhibitors of the human cytomegalovirus (HCMV) | activity change, negative = inhibition, % at 57.5 µM | HFF cells, HCMV-luciferase reporter, 72 h; active compounds read low | hit rate 4.5% among 410,000; in the data active = activity change below about -60%; inconclusive = no clear call, values can overlap the other calls; inactive = above about -39%; note: % is set by controls: 0 for no effect and ±100 for the full control effect
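Two-dose cell screen: HFF monolayers treated with compounds and infected with luciferase-expressing HCMV at 1 PFU/cell, 72 h at 37C, then lysed for luciferase measurement.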
Numbers without * were called inactive; ? = inconclusive; / = no result shown; [ ] = dose if it differs, or a comment. In the library only some 15% were active in any assay of this set; here they are far more common. Unless noted, calls come from the whole dose curve; as a rule, active = well fitted curve in the direction sought with a large enough effect; inconclusive = small, poorly fitted or top-dose-only effect, or another doubt; inactive = no such curve, though single readings can be large; an effect the other way counts as inactive or inconclusive.

SMILES	Pf growth 96h	Sm TGR inh	HCV inhibitor	Pf growth 48h	SARS PLpro yeast	HCMV inh
COc1ccccc1CNC(=S)Nc1ccc2nc(N3CCN(C)CC3)cc(C)c2c1	320%	-27%	-19%	6.6µM*	0%	0
CCCc1cc(C(=O)N2CCCC(C(=O)c3cc(C)c(OC)c(C)c3)C2)n(C)n1 (centres undefined)	5%	2%	?	?	-1%	-20
CCCCCCNC1=NCCS1	-10%	-1%	7%	?	-1%	-10
Nc1cc(S(=O)(=O)N2CCCCC2)ccc1Oc1ccc(Cl)cc1	16%	3%	?	8%	-10%	-66*
S=C(NC1CCCC1)N1CCN(c2ccccn2)CC1	2.1µM*	8%	7%	4%	-7%	-62*
Cn1c(SCC(=O)N2CCCCC2)nc2cccnc21	13µM*	0%	-4%	30%	0%	-11
CCCC(C)c1oc(=O)cc(O)c1C (centres undefined)	/	/	-6%	/	-13%	-19
CN(C)S(=O)(=O)c1ccc(NC(=O)Cc2ccc(S(=O)(=O)N3CCOCC3)s2)cc1	9.3µM*	-10%	12%	?	-9%	-37
CCOCC(=O)Nc1nc2ccc(OC)cc2s1	/	?	-10%	214%	1%	75
Clc1ccc(COc2cccc(CNCc3ccncc3)c2)cc1	?	7%	?	0%	0%	-75*
CCn1c(C(=O)N2CCC(C(=O)N3CCN(c4ccc(OC)cc4)CC3)CC2)cc2sccc21	/	-4%	/	/	/	-25
COC(=O)c1cc2sccc2n1Cc1c(C)cc(C)cc1C	/	0%	/	/	/	15
Clc1ccc(-n2cnnn2)cc1	?	4%	5%	11%	0%	6
COc1cc(/C=C2\C(=N)N3N=C(S(C)(=O)=O)SC3=NC2=O)ccc1OCCOc1ccccc1C	?	3%	19%	10µM*	-1%	103
COc1ccccc1-c1nnc(SC(C)C(=O)O)n1-c1ccccc1 (centres undefined)	5%	/	13%	-7%	1%	17
O=C(O)Cn1c(-c2ccccc2)cc2ccccc21	-27%	0%	9%	?	4%	15
Clc1ccc(OCCn2cnc(Cl)c2Cl)cc1	?	-2%	10%	?	-2%	?
CCOC(=O)c1c(NC(=O)C2CCCN(S(=O)(=O)c3ccccc3)C2)sc2c1CCCC2 (centres undefined)	?	-14%	5.6µM*	?	7%	?
CCc1nc(SCC(=O)Nc2cccc(C(F)(F)F)c2)c2c(=O)n(C)c(=O)n(C)c2n1	?	5%	?	9.3µM*	0%	-6
CCc1ccc(C(=O)Nc2ccc(OC)c(S(=O)(=O)N3CCOCC3)c2)cc1	?	13%	8.9µM*	0%	1%	-89*
Nc1nonc1C(=O)NCCNCc1cccc(Cl)c1Cl	/	-18%	/	/	/	-3
Cn1nc(C(C)(C)C)cc1C(=O)NCc1ccc2c(c1)OCO2	-7%	-24%	1µM*	7%	1%	-83*
COc1ccc(C2=NOC(C(=O)Nc3cccc(O)c3)C2)cc1 (centres undefined)	5.2µM*	-9%	-20%	23%	1%	39
CC(C)NC(=O)N1c2ccccc2Sc2ccccc21	58%	5%	-9%	/	1%	?
COc1ccc(/C=C2/C(=O)NC(=O)N(Cc3ccco3)C2=O)cc1	0%	/	/	44%	0%	/
SMILES	Pf growth 96h	Sm TGR inh	HCV inhibitor	Pf growth 48h	SARS PLpro yeast	HCMV inh
OC(COc1ccccc1)CN1CCCCC1 (centres undefined)	/	/	26%	/	/	-5
CCC(=O)N1CCN(c2ccccc2NC(=O)c2ccc([N+](=O)[O-])o2)CC1	62%	?	?	?	-21%	-65*
CN1CCN(C(=O)c2ccc(Oc3ccc([N+](=O)[O-])cc3)cc2)CC1	?	3%	18%	-5%	0%	26
COc1cc(/C=C(\C#N)c2nc3ccccc3[nH]2)c([N+](=O)[O-])cc1OCc1ccccc1	13%	11%	7.1µM*	2.6µM*	-7%	?
CCC/C=C1/CCCOC(C(=O)NCc2ccccc2)(C(F)(F)F)C1 (centres undefined)	/	/	0.89µM*	/	/	-11
COc1ccc(C(=O)N(Cc2cccs2)C2CCS(=O)(=O)C2)cc1 (centres undefined)	?	0%	19%	-4%	1%	-33
C/C(CC(C)C)=N/Nc1ccc([N+](=O)[O-])cc1[N+](=O)[O-]	2%	0%	-25%	2%	0%	-17
Cc1cc(S(=O)(=O)N2CCN(c3ccccc3F)CC2)ccc1-n1cnnn1	12µM*	0%	?	-14%	-2%	-77*
COCCn1c(C)cc(C(=O)CSc2nc(C)c(C)c(C)n2)c1C	?	-17%	-5%	-26%	1%	15
C[C@@H]1O[C@H](CCc2cccc(Cl)c2)CC2=C1C(=O)OC(C)(C)O2	/	/	/	/	/	9
Cc1cccn2c(=O)c3cc(C(=O)NC4CCCCC4)c(=N)n(Cc4ccccc4)c3nc12	?	2.8µM*	6%	-5%	-3%	-61*
CCCOP(=O)(c1ccc(N(C)C)cc1)C(Nc1ccccc1)c1ccc(C)cc1 (centres undefined)	?	9%	?	?	0%	-5
CC(C)NC(=S)N=Nc1c(O)[nH]c2ccc(C(C)C)cc12	?	3%	?	8.3µM*	8%	-16
Cc1[nH]c2ccccc2c1C(=O)C(=O)N1CCN(c2ccccc2F)CC1	?	1%	1%	12%	-10%	16
COC(=O)CCSC(=S)N1CCOCC1	9%	6%	21%	6%	1%	-7

Compound activity (PubChem BioAssay)
